{"source": "PubChem BioAssay", "key": {"[1]": {"experiment": "differential killing of epithelial or mesenchymal cells, primary screen, imaging, PC-3E GFP, TEM4-18 mCherry, co-culture (AID 1345086;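 active = compounds killing one labelled cell type while sparing the other, by normalised counts and ratio limits, not self-fluorescent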;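 for all read-outs here: cells exposed to compound for 72 h before imaging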;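 for red/green cell ratio (normalised): normalised mesenchymal count divided by normalised epithelial count so high means epithelial killing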)", "details": "imaging cell counts, at 1 µM; for red/green cell ratio (normalised): actives lie on both sides, counts scaled to control wells, 1 = unselective"}, "[2]": {"experiment": "sensitizers of A549 cells to miR-34 induction, primary screen, imaging, A549 dox-inducible miR-34, nuclei and caspase counts (AID 1347080)", "details": "A549 miR-34 inducible, Hoechst nuclei count, 48 h"}, "[3]": {"details": "measured here: epithelial PC-3E GFP cell survival"}, "[4]": {"details": "measured here: mesenchymal TEM4-18 mCherry cell survival"}, "[5]": {"details": "stronger effect = lower value, cell number ratio, induced over uninduced"}, "[6]": {"details": "measured here: relative caspase fold change +Dox/-Dox"}, "[7]": {"details": "measured here: total cells with miR-34 induction, stronger effect = lower value"}, "[8]": {"details": "measured here: total cells without miR-34 induction"}}, "note": "Several values for one entry are separate records, joined by “and”; a condition that tells them apart may be missing. Equal values may be shown once. Activity calls are given as the source filed them.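 Rule for the calls, unless noted: active = compounds whose cell count with miR-34 switched on is under 0.7 times the count with it off; inactive = the rest.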", "data": [{"smiles": "C[C@]12C=CC(=O)C=C1CCC1C2[C@@H](O)C[C@@]2(C)C1CC[C@]2(O)C(=O)COP(=O)(O)O", "note": "(some centres not stated)", "values": [{"measurement": "red/green cell ratio (normalised)", "setting": "[1]", "value": "1.33 (inactive)"}, {"measurement": "normalised cell number", "setting": "[1]; [3]", "value": 0.86}, {"measurement": "normalised cell number", "setting": "[1]; [4]", "value": 1.15}, {"measurement": "fold change", "setting": "[2]; [5]", "value": "0.855 (inactive)"}, {"measurement": "fold change", "setting": "[2]; [6]", "value": 1.09}, {"measurement": "cell count", "setting": "[2]; [7]", "value": 6110}, {"measurement": "cell count", "setting": "[2]; [8]", "value": 7150}]}, {"smiles": "O=c1[nH]cnc2c1ncn2C1O[C@H](CO)[C@@H](O)[C@H]1O", "note": "(some centres not stated)", "values": [{"measurement": "red/green cell ratio (normalised)", "setting": "[1]", "value": "1.22 (inactive)"}, {"measurement": "normalised cell number", "setting": "[1]; [3]", "value": 0.83}, {"measurement": "normalised cell number", "setting": "[1]; [4]", "value": 1.02}, {"measurement": "fold change", "setting": "[2]; [5]", "value": "0.943 (inactive)"}, {"measurement": "fold change", "setting": "[2]; [6]", "value": 0.652}, {"measurement": "cell count", "setting": "[2]; [7]", "value": 8910}, {"measurement": "cell count", "setting": "[2]; [8]", "value": 9440}]}, {"smiles": "OC[C@@H](O)[C@H](O)[C@@H](O)[C@H](O)CO", "values": [{"measurement": "red/green cell ratio (normalised)", "setting": "[1]", "value": "1.12 (inactive)"}, {"measurement": "normalised cell number", "setting": "[1]; [3]", "value": 0.97}, {"measurement": "normalised cell number", "setting": "[1]; [4]", "value": 1.08}, {"measurement": "fold change", "setting": "[2]; [5]", "value": "0.853 (inactive)"}, {"measurement": "fold change", "setting": "[2]; [6]", "value": 0.862}, {"measurement": "cell count", "setting": "[2]; [7]", "value": 7670}, {"measurement": "cell count", "setting": "[2]; [8]", "value": 9000}]}, {"smiles": "Cc1cc2nc3c(=O)[nH]c(=O)nc-3n(C[C@@H](O)[C@@H](O)[C@@H](O)COP(=O)(O)O)c2cc1C", "values": [{"measurement": "red/green cell ratio (normalised)", "setting": "[1]", "value": "1.01 (inactive)"}, {"measurement": "normalised cell number", "setting": "[1]; [3]", "value": 1.03}, {"measurement": "normalised cell number", "setting": "[1]; [4]", "value": 1.04}, {"measurement": "fold change", "setting": "[2]; [5]", "value": "0.895 (inactive)"}, {"measurement": "fold change", "setting": "[2]; [6]", "value": 1.15}, {"measurement": "cell count", "setting": "[2]; [7]", "value": 8530}, {"measurement": "cell count", "setting": "[2]; [8]", "value": 9530}]}, {"smiles": "CC1(C)S[C@@H]2[C@H](NC(=O)[C@H](C(=O)O)c3cccs3)C(=O)N2[C@H]1C(=O)O", "values": [{"measurement": "red/green cell ratio (normalised)", "setting": "[1]", "value": "0.96 (inactive)"}, {"measurement": "normalised cell number", "setting": "[1]; [3]", "value": 1.05}, {"measurement": "normalised cell number", "setting": "[1]; [4]", "value": 1.01}, {"measurement": "fold change", "setting": "[2]; [5]", "value": "0.949 (inactive)"}, {"measurement": "fold change", "setting": "[2]; [6]", "value": 0.673}, {"measurement": "cell count", "setting": "[2]; [7]", "value": 9210}, {"measurement": "cell count", "setting": "[2]; [8]", "value": 9700}]}, {"smiles": "C[C@]1(Cn2ccnn2)C(C(=O)O)N2C(=O)CC2S1(=O)=O", "note": "(some centres not stated)", "values": [{"measurement": "red/green cell ratio (normalised)", "setting": "[1]", "value": "0.89 (inactive)"}, {"measurement": "normalised cell number", "setting": "[1]; [3]", "value": 1.34}, {"measurement": "normalised cell number", "setting": "[1]; [4]", "value": 1.19}, {"measurement": "fold change", "setting": "[2]; [5]", "value": "0.905 (inactive)"}, {"measurement": "fold change", "setting": "[2]; [6]", "value": 0.742}, {"measurement": "cell count", "setting": "[2]; [7]", "value": 8100}, {"measurement": "cell count", "setting": "[2]; [8]", "value": 8960}]}, {"smiles": "C[C@@H]1CC2C3CCC4=CC(=O)C=C[C@]4(C)[C@@]3(F)[C@@H](O)C[C@]2(C)[C@H]1C(=O)CO", "note": "(some centres not stated)", "values": [{"measurement": "red/green cell ratio (normalised)", "setting": "[1]", "value": "1.08 (inactive)"}, {"measurement": "normalised cell number", "setting": "[1]; [3]", "value": 1.08}, {"measurement": "normalised cell number", "setting": "[1]; [4]", "value": 1.16}, {"measurement": "fold change", "setting": "[2]; [5]", "value": "0.893 (inactive) and 0.821 (inactive)"}, {"measurement": "fold change", "setting": "[2]; [6]", "value": "0.943 and 1.01"}, {"measurement": "cell count", "setting": "[2]; [7]", "value": "6390 and 5470"}, {"measurement": "cell count", "setting": "[2]; [8]", "value": "7160 and 6670"}]}, {"smiles": "Cc1cc(CC(C)CC(C)(C)C)n(O)c(=O)c1", "note": "(configuration not stated) (tested in a mixture with another compound)", "values": [{"measurement": "red/green cell ratio (normalised)", "setting": "[1]", "value": "0.92 (inactive)"}, {"measurement": "normalised cell number", "setting": "[1]; [3]", "value": 1.04}, {"measurement": "normalised cell number", "setting": "[1]; [4]", "value": 0.95}, {"measurement": "fold change", "setting": "[2]; [5]", "value": "1.25 (inactive) and 1.02 (inactive)"}, {"measurement": "fold change", "setting": "[2]; [6]", "value": "0.741 and 0.825"}, {"measurement": "cell count", "setting": "[2]; [7]", "value": "2940 and 2820"}, {"measurement": "cell count", "setting": "[2]; [8]", "value": "2360 and 2770"}]}, {"smiles": "CCC(CC)O[C@@H]1C=C(C(=O)OC)C[C@H](N)[C@H]1NC(C)=O", "values": [{"measurement": "red/green cell ratio (normalised)", "setting": "[1]", "value": "0.99 (inactive)"}, {"measurement": "normalised cell number", "setting": "[1]; [3]", "value": 1.01}, {"measurement": "normalised cell number", "setting": "[1]; [4]", "value": 1}, {"measurement": "fold change", "setting": "[2]; [5]", "value": "0.882 (inactive)"}, {"measurement": "fold change", "setting": "[2]; [6]", "value": 1.08}, {"measurement": "cell count", "setting": "[2]; [7]", "value": 8740}, {"measurement": "cell count", "setting": "[2]; [8]", "value": 9910}]}, {"smiles": "CC1/C=C/C=C/C=C/C=C/C=C/C=C/C=C/C(O[C@@H]2O[C@H](C)[C@H](O)[C@@H](O)[C@@H]2N)CC(O)C(C(=O)O)C(O)CC(=O)CC(O)CC(O)CC(O)CC(=O)CCCC(=O)CC(=O)OC1C(C)CC(C)C(O)CC(=O)c1ccc(N)cc1", "note": "(some centres not stated)", "values": [{"measurement": "red/green cell ratio (normalised)", "setting": "[1]", "value": "0.94 (inactive)"}, {"measurement": "normalised cell number", "setting": "[1]; [3]", "value": 1.09}, {"measurement": "normalised cell number", "setting": "[1]; [4]", "value": 1.03}, {"measurement": "fold change", "setting": "[2]; [5]", "value": "0.786 (inactive)"}, {"measurement": "fold change", "setting": "[2]; [6]", "value": 1.31}, {"measurement": "cell count", "setting": "[2]; [7]", "value": 5340}, {"measurement": "cell count", "setting": "[2]; [8]", "value": 6790}]}, {"smiles": "CC(=O)[C@@]12O[C@](C)(c3ccccc3)O[C@@H]1CC1C3CCC4=CC(=O)CC[C@]4(C)C3CC[C@@]12C", "note": "(some centres not stated)", "values": [{"measurement": "red/green cell ratio (normalised)", "setting": "[1]", "value": "1.21 (inactive)"}, {"measurement": "normalised cell number", "setting": "[1]; [3]", "value": 1.05}, {"measurement": "normalised cell number", "setting": "[1]; [4]", "value": 1.26}, {"measurement": "fold change", "setting": "[2]; [5]", "value": "0.858 (inactive)"}, {"measurement": "fold change", "setting": "[2]; [6]", "value": 1.15}, {"measurement": "cell count", "setting": "[2]; [7]", "value": 5100}, {"measurement": "cell count", "setting": "[2]; [8]", "value": 5940}]}]}
